The results in this text go back to PubChem BioAssay (Tox21).

For assay [1], the target named is Luciferin 4-monooxygenase (Photinus pyralis) (UniProt P08659). The assay is described as follows: qHTS assay to identify small molecule inhibitors of firefly luciferase (AID 1224835). Further: nearly all actives have a fitted effect of over 25% in size. Further: potency means the concentration at half of the fitted maximal effect. In short, it runs like this: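 Biochemical qHTS: compounds run as interplate titrations against purified firefly enzyme, with D-luciferin and ATP each at its KM concentration. Light output recorded by CCD imaging.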
Luciferin 4-monooxygenase (Photinus pyralis), sequence (P08659 whole entry, looked up): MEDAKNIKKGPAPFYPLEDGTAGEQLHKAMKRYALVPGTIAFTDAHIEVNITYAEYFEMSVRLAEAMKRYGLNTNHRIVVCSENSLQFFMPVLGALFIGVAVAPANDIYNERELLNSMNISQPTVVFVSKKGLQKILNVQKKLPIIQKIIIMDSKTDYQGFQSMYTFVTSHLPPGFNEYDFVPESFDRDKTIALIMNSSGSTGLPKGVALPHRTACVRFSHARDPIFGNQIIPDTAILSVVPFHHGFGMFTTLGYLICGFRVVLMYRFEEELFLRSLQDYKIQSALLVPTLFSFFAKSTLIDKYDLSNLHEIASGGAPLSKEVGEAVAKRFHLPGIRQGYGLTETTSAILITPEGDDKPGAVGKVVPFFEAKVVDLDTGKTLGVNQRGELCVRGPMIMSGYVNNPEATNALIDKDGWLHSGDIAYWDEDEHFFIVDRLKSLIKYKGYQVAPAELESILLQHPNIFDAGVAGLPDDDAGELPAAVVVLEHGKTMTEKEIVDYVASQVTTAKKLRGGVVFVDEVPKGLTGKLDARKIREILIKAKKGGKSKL

Assay [2] is described as follows: qHTS assay to identify small molecule agonists of the constitutive androstane receptor (CAR) signaling pathway - cell viability counter screen (AID 1224836). Further: nearly all actives have a fitted effect of over 45% in size. Further: potency means the concentration at half of the fitted maximal effect. The method, boiled down:
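Fluorescence from CellTiter-Fluor indicates live cells after 23 h exposure. The human hepatoma line expresses hCAR and a CYP2B6-2.2kb reporter. Incubation medium contains 0.75 uM PK11195 (final).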

The nature of assay [3]: qHTS assay to identify small molecule antagonists of the constitutive androstane receptor (CAR) signaling pathway - cell viability counter screen (AID 1224837). Further: nearly all actives have a fitted effect of over 45% in size. Further: potency means the concentration at half of the fitted maximal effect. The method, boiled down:
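Multiplexed cytotoxicity read-out for the CAR antagonist screen: double-stable HepG2-CYP2B6-hCAR cells co-treated with 50 nM CITCO (final) and compound over 15 concentrations, incubated 23 hr, then assessed by CellTiter-Fluor fluorescence.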
(In qHTS, concentration-response curves come from the screen itself.)

Assay [4] has as its target Nuclear receptor subfamily 1 group I member 3 (Homo sapiens) (UniProt Q14994). The assay is described as follows: qHTS assay to identify small molecule antagonists of the constitutive androstane receptor (CAR) signaling pathway (AID 1224838). Further: on the % scale 0 is the no-effect control and ±100 the full control effect; nearly all actives have a fitted effect of over 40% in size. The method, boiled down: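 Compounds were titrated across 15 concentrations onto HepG2 cells double-stably expressing hCAR and a CYP2B6-2.2kb reporter, together with 50 nM CITCO (final). After 24 h at 37 C, luciferase activity was measured by luminescence.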

The target is the same in assay [5]. The assay is described as follows: qHTS assay to identify small molecule agonists of the constitutive androstane receptor (CAR) signaling pathway (AID 1224839). Further: nearly all actives have a fitted effect of over 15% in size. Further: potency means the concentration at half of the fitted maximal effect. On activation: on the % scale 0 is the no-effect control and ±100 the full control effect. The method, boiled down:
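Stable hCAR/CYP2B6-2.2kb HepG2 line in DMEM with 10% FBS; compounds (15 concentrations) and 0.75 uM PK11195 final, 24 h at 37 C/5% CO2, then ONE-Glo luminescence after 30 min.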

Assay [6] is described as follows: qHTS assay to identify small molecule antagonists of the estrogen related receptor signaling pathway with the pleiotropic PPARgamma coactivator (PGC) from Tox21 10K library - cell viability counter screen (AID 1224840; active means well fitted cell-killing curve with a large enough effect in the repeat runs, not every such curve was filed as active; further: nearly all actives have a fitted effect of over 40% in size; further: potency means the concentration at half of the fitted maximal effect). The method, boiled down:
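Step one, plate 2,000 PGC/ERR cells per well; step two, incubate 6 h at 37 C/5% CO2; step three, pin-transfer compounds; step four, incubate 17.5 h; step five, add CellTiter-Fluor and read fluorescence after 30 min.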

Assay [7] can be described thus: qHTS assay to identify small molecule agonists of the estrogen related receptor signaling pathway with the pleiotropic PPARgamma coactivator (PGC) from Tox21 10K library (AID 1224842). Further: on the % scale 0 is the no-effect control and ±100 the full control effect; nearly all actives have a fitted effect of over 15% in size. The method, boiled down: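 PGC/ERR reporter cell line, 2,000 cells per well, incubated 6 h at 37 C before 23 nL compound in DMSO was added. After 18 h at 37 C, One-Glo luminescence read following 30 min at room temperature.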

The nature of assay [8]: qHTS assay to identify small molecule agonists of the hypoxia (HIF-1) signaling pathway - cell viability counter screen (AID 1224844; calls by dose curve; further: on the % scale 0 is the no-effect control and ±100 the full control effect; nearly all actives have a fitted effect of over 50% in size). The method, boiled down:
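Tox21 10K compounds were added to HRE-bla ME-180 cells (0.5% dialyzed FBS) and incubated 17 hrs at 37C; ATP-based CellTiter-Glo luminescence then reported cell viability in the same wells.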

The nature of assay [9]: qHTS assay to identify small molecule agonists of H2AX (AID 1224845; active means well fitted activation curve with a large enough effect in the signal ratio in the repeat runs, not every such curve was filed as active; the % refers to the signal ratio; further: on the % scale 0 is the no-effect control and ±100 the full control effect). The method, boiled down:
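Wild-type CHO-K1 cells, plated overnight, exposed 3hr at 37C to 15 concentrations (0.76% DMSO final). Lysed, then HTRF anti-pH2AX (S139) cryptate and anti-H2AX-d2 antibodies, 24 hr room temperature; 665/620 nm emission read.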

Assay [10] can be described thus: qHTS assay to identify small molecule agonists of the hypoxia (HIF-1) signaling pathway (AID 1224846; active means well fitted activation curve with a large enough effect in the signal ratio in the repeat runs, not every such curve was filed as active; the % refers to the signal ratio; further: on the % scale 0 is the no-effect control and ±100 the full control effect). The method, boiled down:
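Steps: seed ME-180 HRE-bla cells (2,000/well, 0.5% dialyzed FBS); incubate 5 hrs at 37C; pin-transfer compounds or DMSO; incubate 17 hrs; add LiveBLAzer B/G substrate CCF4-AM; measure reporter activation by FRET.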

The nature of assay [11]: qHTS assay to identify small molecule agonists of H2AX - cell viability counter screen (AID 1224847; calls by dose curve; further: nearly all actives have a fitted effect of over 30% in size; further: potency means the concentration at half of the fitted maximal effect). In short, it runs like this: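 Viability of CHO-K1 (wild type) cells after 3 hr compound exposure was measured by CellTiter-Glo luminescence.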
Assay [12] in a line: qHTS assay to identify small molecule antagonists of the estrogen related receptor (ERR) signaling pathway from Tox21 library (AID 1224848). Further: nearly all actives have a fitted effect of over 50% in size. Further: potency means the concentration at half of the fitted maximal effect. The method, boiled down: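 Luminescent reporter read-out (ONE-Glo) from NTP's ERR cell line after 18 h treatment at 37 C with DMSO-dissolved Tox21 compounds; cells pre-plated 6 h beforehand at 2,000 per well.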
A short description of assay [13]: qHTS assay to identify small molecule agonists of the estrogen related receptor (ERR) signaling pathway from Tox21 library (AID 1224849; calls by dose curve; further: on the % scale 0 is the no-effect control and ±100 the full control effect; nearly all actives have a fitted effect of over 15% in size). As to conditions: ERR reporter cell line, ONE-Glo luciferase, 18 h; at 92.4 µM (top of the series) unless noted. In short, it runs like this: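 Agonist signal is luciferase luminescence from an ERR reporter cell line treated 18 h at 37 C with DMSO-dissolved compounds, read 30 min after ONE-Glo addition at room temperature.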

Assay [14] is described as follows: qHTS RealTime-Glo MT Cell Viability Assay in HepG2 cells - 24 hour (AID 1224867). Further: on the % scale 0 is the no-effect control and ±100 the full control effect; nearly all actives have a fitted effect of over 50% in size. The method, boiled down:
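HepG2 cells were seeded at 600 cells/well together with NanoLuc luciferase and a cell-permeant prosubstrate, preincubated 5 h at 37 C/5% CO2, then pin-dosed with compounds in DMSO. Nonlytic luminescence from viable cells was read at each time point.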

Assay [15] in a line: qHTS RealTime-Glo MT Cell Viability Assay in HEK293 cells - 32 hour (AID 1224868). Further: nearly all actives have a fitted effect of over 50% in size. Further: potency means the concentration at half of the fitted maximal effect. In short, it runs like this:
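HEK293 cells were seeded at 600 cells/well together with NanoLuc luciferase and cell-permeant prosubstrate, preincubated 5 h at 37 C/5% CO2, then given compound in DMSO by pintool. Luminescence from viable-cell prosubstrate reduction was read repeatedly over 40 h.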

A short description of assay [16]: A CellTox Green Cytotoxicity Assay to monitor cytotoxicity in HEK293 cells - 0 hour (AID 1224869). In short, it runs like this: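 Cytotoxicity was tracked continuously in HEK293 cells by a DNA-binding dye excluded from viable cells. Compounds were transferred in DMSO 5 h after seeding; fluorescence was recorded at intervals up to 40 h.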
Assay [17] can be described thus: qHTS assay to identify small molecule antagonists of the estrogen related receptor signaling pathway with the pleiotropic PPARgamma coactivator (PGC) from Tox21 10K library (AID 1224841; call rule not given here; further: potency means the concentration at half of the fitted maximal effect). The method, boiled down: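 Antagonism in this quantitative HTS is taken from loss of luciferase signal in PGC/ERR cells. Cells (2,000/well) are treated with compounds in DMSO after a 6 h settling period and read by One-Glo luminescence after 18 h.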

The nature of assay [18]: qHTS assay to identify small molecule antagonists of the estrogen related receptor (ERR) signaling pathway from Tox21 library - cell viability counter screen (AID 1224834). Further: potency means the concentration at half of the fitted maximal effect; nearly all actives have a fitted effect of over 30% in size. In short, it runs like this:
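Cytotoxicity of test substances is gauged in the same ERR cells used for the antagonist screen, after 17.5 h of compound treatment at 37 C, by CellTiter-Fluor fluorescence measured after 30 min.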

In assay [19] the target is Thyrotropin receptor (Homo sapiens) (UniProt P16473). The assay is described as follows: qHTS assay to identify small molecule agonists of the thyroid stimulating hormone receptor (TSHR) signaling pathway (AID 1224843; calls by dose curve; further: on the % scale 0 is the no-effect control and ±100 the full control effect; nearly all actives have a fitted effect of over 45% in size). In short, it runs like this: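 Steps: seed 800 TSHR-HEK293 cells per well; add test compound and hold 30 min at ambient temperature; dispense cAMP-d2 then anti-cAMP cryptate; incubate 1 h at ambient; measure fluorescence intensity.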
Thyrotropin receptor (Homo sapiens), sequence (P16473 whole entry, looked up): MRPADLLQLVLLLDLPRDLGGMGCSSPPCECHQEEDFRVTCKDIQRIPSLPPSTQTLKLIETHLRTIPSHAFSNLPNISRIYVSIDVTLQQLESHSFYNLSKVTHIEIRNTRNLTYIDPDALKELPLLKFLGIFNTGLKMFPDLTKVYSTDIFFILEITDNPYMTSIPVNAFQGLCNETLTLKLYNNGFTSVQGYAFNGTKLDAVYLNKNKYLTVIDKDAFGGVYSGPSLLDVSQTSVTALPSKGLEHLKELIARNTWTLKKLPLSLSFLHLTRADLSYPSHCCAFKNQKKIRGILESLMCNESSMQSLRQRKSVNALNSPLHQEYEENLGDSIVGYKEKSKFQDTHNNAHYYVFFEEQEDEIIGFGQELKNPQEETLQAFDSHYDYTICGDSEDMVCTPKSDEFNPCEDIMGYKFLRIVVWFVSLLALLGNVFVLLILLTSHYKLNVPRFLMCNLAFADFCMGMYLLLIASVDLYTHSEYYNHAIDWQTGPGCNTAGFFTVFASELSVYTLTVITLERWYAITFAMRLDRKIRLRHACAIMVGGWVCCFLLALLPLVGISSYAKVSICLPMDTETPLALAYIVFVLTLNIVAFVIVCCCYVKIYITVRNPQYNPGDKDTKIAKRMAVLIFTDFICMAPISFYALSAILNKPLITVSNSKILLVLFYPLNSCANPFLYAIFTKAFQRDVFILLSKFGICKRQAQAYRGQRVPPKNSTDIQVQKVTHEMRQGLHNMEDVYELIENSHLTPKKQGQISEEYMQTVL

Unmarked numbers belong to inactive results. Results filed as inconclusive are left out. Active and inactive are the calls of the source. Unless noted, the call rests on the fitted dose curve; in most records, active means well fitted curve in the direction sought with a large enough effect in the repeat runs; inconclusive means weak or mixed curves; inactive means no such curve, though single readings can be large; an effect the other way counts as inactive or inconclusive.

Nuclear receptor subfamily 1 group I member 3 (Homo sapiens), sequence (Q14994 whole entry, looked up): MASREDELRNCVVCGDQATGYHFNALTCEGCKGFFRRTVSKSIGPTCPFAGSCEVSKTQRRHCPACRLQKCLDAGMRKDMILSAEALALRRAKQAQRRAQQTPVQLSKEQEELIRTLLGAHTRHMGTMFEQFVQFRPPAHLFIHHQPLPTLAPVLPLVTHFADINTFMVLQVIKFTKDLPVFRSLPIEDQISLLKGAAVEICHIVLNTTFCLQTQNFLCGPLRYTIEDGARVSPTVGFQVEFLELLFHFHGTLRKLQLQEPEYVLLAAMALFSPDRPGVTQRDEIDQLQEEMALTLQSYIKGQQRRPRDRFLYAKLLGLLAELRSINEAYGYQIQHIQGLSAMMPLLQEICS

`CN(C)C(=O)Nc1ccc(Oc2ccc(Cl)cc2)cc1`: the Potency is 63.3 µM (active) in assay [1]; 30.6 µM (active) in assay [5]; 89.8 µM (active) in assay [11]; 13.7 µM (active) in [12]; 38.9 µM (active) in [15]. The Potency result in [2], in assay [3], in assay [4], in assay [6], in [7] and in assay [8] was “inactive” each time. The Potency entry in assay [9], in assay [14] and in assay [16] was “inactive” each time. In addition, the result in [10] was inactive. In addition, the activity change, positive = activation in [13] is -44.7%.

As for `Nc1ccc(S(=O)(=O)O)cc1`, the Potency entry in assay [1], in [2], in assay [3], in assay [5], in assay [6] and in [17] was “inactive” throughout. Besides, the Potency result in assay [7], in [8], in assay [9], in assay [12], in assay [14] and in assay [15] was “inactive” throughout. For the same molecule, the activity change, positive = activation in assay [13] was 2.73%.

Regarding `CO[C@H]1C=CO[C@@]2(C)Oc3c(C)c(O)c4c(O)c(c5c(c4c3C2=O)=NC2(CCN(CC(C)C)CC2)N=5)NC(=O)/C(C)=C\C=C/[C@H](C)[C@H](O)[C@@H](C)[C@@H](O)[C@@H](C)[C@H](OC(C)=O)[C@@H]1C`, the Potency was 47.5 µM (active) in assay [18]; 53.3 µM (active) in assay [2]; 47.5 µM (active) in assay [3]; 53.3 µM (active) in [6]; 23.8 µM (active) in assay [17]; 98.6 µM (active) in [11]. In addition, the Potency in assay [12] was 30 µM (active); in [15], 38.1 µM (active). Moreover, the Potency result in assay [5] and in assay [7] was “inactive” in each case. The result in assay [10] was inactive. In addition, the activity change, positive = activation in [13] is -63.3%.

For `C=CC(C)(O)CCCC(C)CCCC(C)CCCC(C)C` (stereo unspecified), the Potency entry in assay [1], in assay [2], in assay [3], in assay [5], in assay [6] and in assay [17] was “inactive” throughout. Also, the Potency result in assay [19], in assay [8], in assay [9], in assay [11], in [12] and in assay [14] was “inactive” throughout. For the same molecule, the Potency entry in assay [15] is “inactive”. Further, the molecule was classed as inactive in [10]. In addition, the activity change, positive = activation in [13] was -0.948%.

For the molecule `CCCOCCOCCO`, the Potency entry in assay [1], in assay [2], in assay [3], in [4], in assay [5] and in assay [6] was “inactive” throughout. Moreover, the Potency entry in assay [19], in [8], in assay [9], in assay [11], in assay [14] and in assay [15] was “inactive” throughout. Further, the Potency result in assay [16] was “inactive”. Further, the outcome in assay [10] was inactive.

On to `C=CCNc1nc(NCC=C)nc(N2CCN(C(c3ccc(F)cc3)c3ccc(F)cc3)CC2)n1`, for which the Potency result in assay [1], in [2], in [3], in assay [4], in assay [5] and in assay [6] was “inactive” each time. Besides, the Potency result in assay [19], in assay [8], in [9], in assay [14], in [15] and in assay [16] was “inactive” in each case. In assay [10], the outcome was inactive.

With `CC(=O)Oc1ccc2c(c1)CC[C@@H]1[C@@H]2CC[C@]2(C)[C@@H](O)CC[C@@H]12`, the Potency in assay [1] is 24.5 µM (active); in assay [5], 9.44 µM (active); in assay [15], 9.52 µM (active). The Potency result in [2], in [3], in [4], in assay [6], in [17] and in [7] was “inactive” each time. For the same molecule, the Potency result in assay [19], in assay [8], in assay [9], in [14] and in assay [16] was “inactive” each time. The outcome in [10] was inactive. For the same molecule, the activity change, positive = activation in assay [13] is -29.3% [at 42.5 µM].

As for `N#C/C(=C1\SCC(c2ccccc2Cl)S1)n1ccnc1` (stereo unspecified), the Potency entry in assay [1], in assay [2], in [3], in assay [4], in assay [6] and in assay [19] was “inactive” in each case. Also, the Potency result in [8], in assay [9], in assay [11], in assay [14] and in [16] was “inactive” in each case. Also, the molecule was classed as inactive in assay [10].
